In PubChem BioAssay AID1835 (Johns Hopkins Ion Channel Center, 2009):
In all, about 2,400 compounds went through this assay and about 750 (31%) were called active. The list shows a part of the results. Unmarked numbers belong to inactive results.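 How the source made its calls: active means median signal gain over dofetilide-blocked control wells reaching their mean plus 3 SD, so readout 1 at least 0; inactive means the rest.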

biological target: Voltage-gated inwardly rectifying potassium channel KCNH2 (Homo sapiens) (UniProt Q12809); assay: modulators restoring hERG flux under dofetilide – cell-based, thallium flux, duplicate retest, dofetilide IC70, confirmation (AID 1835); conditions: hERG cell line, FluxOR thallium flux, dofetilide-blocked; at 10 µM; stronger effect = higher value
Sequence (Q12809 whole entry, looked up): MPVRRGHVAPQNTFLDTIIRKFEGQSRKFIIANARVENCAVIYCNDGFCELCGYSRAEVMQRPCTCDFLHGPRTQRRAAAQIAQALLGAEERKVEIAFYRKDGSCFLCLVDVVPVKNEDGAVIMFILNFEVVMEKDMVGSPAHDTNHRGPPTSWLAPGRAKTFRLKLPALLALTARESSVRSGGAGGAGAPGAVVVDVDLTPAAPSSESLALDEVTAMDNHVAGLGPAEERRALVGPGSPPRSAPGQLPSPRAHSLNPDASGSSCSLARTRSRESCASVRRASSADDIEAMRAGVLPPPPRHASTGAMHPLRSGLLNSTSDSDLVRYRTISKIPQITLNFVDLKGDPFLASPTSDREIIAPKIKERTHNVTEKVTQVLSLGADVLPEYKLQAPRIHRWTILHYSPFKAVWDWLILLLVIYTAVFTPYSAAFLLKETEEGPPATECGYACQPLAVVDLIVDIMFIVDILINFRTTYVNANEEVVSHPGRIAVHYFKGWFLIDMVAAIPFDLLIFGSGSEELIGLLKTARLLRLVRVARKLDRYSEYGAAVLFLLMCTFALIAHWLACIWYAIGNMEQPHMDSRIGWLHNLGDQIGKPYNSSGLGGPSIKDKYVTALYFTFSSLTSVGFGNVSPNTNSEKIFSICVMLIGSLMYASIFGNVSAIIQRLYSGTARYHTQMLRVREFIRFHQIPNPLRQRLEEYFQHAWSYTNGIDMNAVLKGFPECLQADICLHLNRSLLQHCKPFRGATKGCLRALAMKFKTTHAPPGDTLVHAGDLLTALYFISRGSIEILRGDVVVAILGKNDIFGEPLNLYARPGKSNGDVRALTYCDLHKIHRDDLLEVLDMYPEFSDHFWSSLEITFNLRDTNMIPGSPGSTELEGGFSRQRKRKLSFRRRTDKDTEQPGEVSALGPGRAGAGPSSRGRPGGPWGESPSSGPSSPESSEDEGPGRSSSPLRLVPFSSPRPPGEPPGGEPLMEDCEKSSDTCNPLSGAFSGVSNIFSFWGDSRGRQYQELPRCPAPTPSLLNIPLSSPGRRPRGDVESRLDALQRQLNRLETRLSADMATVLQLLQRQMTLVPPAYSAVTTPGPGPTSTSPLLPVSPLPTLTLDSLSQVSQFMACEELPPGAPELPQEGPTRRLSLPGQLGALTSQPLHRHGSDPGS

SMILES | activity increase over dofetilide control, less the hit threshold
O=C(N/N=C/c1cccs1)C(=O)Nc1cccc(Cl)c1 | -6%
O=C(NNC(=O)C12CC3CC(CC(O)(C3)C1)C2)c1ccccc1O | -4%
CC(=O)C1=C(O)C(=O)N(c2cccnc2)C1c1ccc(Cl)cc1 (stereo not drawn) | -30%
Cn1ncc2c(NNC(=O)c3ccc(O)cc3)ncnc21 | -15%
COc1ccc(/C=C2\SC(=N)N(c3nccs3)C2=O)cc1OC | 30% (active)
COc1ccc(NC(=O)c2cn(-c3ccccc3)nc2-c2ccncc2)cc1 | 40% (active)
O=c1ccc(N=Nc2ccccc2)ccc1O | 68% (active)
C/C(=N\NC(=O)COc1ccc(C)cc1C(C)C)c1ccc(-n2ccnc2)cc1 | 6% (active)
COc1ccc(C(=O)NC(=S)NCCO)cc1Br | -17%
CCC1(c2ccc(Cl)cc2)NC(=S)N(c2ccc(C)cc2)N1 (stereo not drawn) | 66% (active)
S=c1[nH]c2cc(Cl)ccc2s1 | 93% (active)
CCCCc1cc(=O)oc2c(C)c(OCC(=O)NCc3ccccn3)ccc12 | -9%
CC(C)(C)n1nnnc1C(c1cccs1)N1CCN(Cc2ccccc2)CC1 (stereo not drawn) | -6%
CCC(C)(C)NC(=O)c1ccc(Sc2nncn2C)c([N+](=O)[O-])c1 | -4%
N=c1sccn1CC(=O)Nc1ccccc1Cc1ccccc1 | -7%
O=C(NC(=S)Nc1ccccc1F)c1ccc(Br)o1 | 43% (active)
O=C(COC(=O)c1cc(NS(=O)(=O)c2cccs2)ccc1O)Nc1cc(Cl)ccc1Cl | -4%
O=C(CN1CCN(c2ccccc2O)CC1)NC(=O)NCc1ccco1 | -17%
Cc1cccc(NC(=O)COc2coc(CN3CCN(c4ccccc4)CC3)cc2=O)c1 | -18%
CCN(/N=C/c1ccc(Cl)cc1)c1cc(=O)n(C)c(=O)[nH]1 | -20%
C=CCNC(=S)Nc1sc2c(c1C(=O)OCC)CC(C(C)C)OC2 (stereo not drawn) | -4%
CC(C)Sc1nc2ccccc2n2cnnc12 | -2%
S=c1[nH]cc(Cc2ccccc2)s1 | -5%
CCNC(=S)Nc1scc(-c2ccccc2)c1C(=O)OCC | 5% (active)
Cc1ccc(C(C)C)c(OCc2n[nH]c(=S)o2)c1 | -4%
Cc1ccccc1C(=O)Nc1nc(=S)ss1 | 39% (active)
C=CCNC(=S)N/N=C(\C)c1ccc(OC)cc1 | -4%

SMILES | activity increase over dofetilide control, less the hit threshold
COc1cc2c(cc1OC)CN(C(=O)c1sccc1C)CC2 | -13%
CCc1ccc(/C=C/C(=O)c2cc(Br)ccc(=O)c2O)cc1 | 13% (active)
CSc1nc2c(c(=O)[nH]1)C(c1ccc(F)cc1)CC(=O)N2 (stereo not drawn) | 18% (active)
O=C(c1c(O)c2ccccc2oc1=O)C1CCCCC1 | -4%
Cc1cccc(NC(=O)CN2C(=O)S/C(=C\c3cccn3-c3cccc(C(=O)O)c3)C2=O)c1 | 7% (active)
Cn1sc(NC(=O)c2cccc(Cl)c2)nc1=O | -1%
S=c1[nH]cnc2scc(-c3ccccc3)c12 | 51% (active)
CN(C1=C(NC(=O)c2ccccc2)C(=O)c2ccccc2C1=O)C1CCS(=O)(=O)C1 (stereo not drawn) | -4%
COc1cccc(-c2cc(C(F)(F)F)nc(N3CCCCC3)n2)c1 | -17%
Cc1[nH]n(-c2ccccc2)c(=O)c1N=Nc1ccc(C(N)=O)cc1 | -23%
COc1cc(S(=O)(=O)NCC2COCCO2)ccc1-n1cnnn1 (stereo not drawn) | -17%
NC(=O)Cn1c2[n+](c3ccccc31)CC(O)CS2 (stereo not drawn) | -24%
C=CCn1c(SCC(=O)NCC2CCCO2)nnc1-c1ccccc1 (stereo not drawn) | -1%
O=C(COc1ccc(Cl)cc1)NNC(=O)C(=O)NC1CCCCC1 | -9%
Cc1cc(=O)oc(C)c1C(=O)NCCC(C)C | -17%
Cc1ccc(OCC(=O)NC(=S)Nc2ccc(Br)cn2)cc1 | 13% (active)
O=C(O)Cn1cc(CN2CCOCC2)c2ccccc21 | -22%
NC(=O)CC1NC(=O)c2ccccc21 (stereo not drawn) | -10%
O=C1c2ccccc2C(=O)N1Cc1ccco1 | -8%
CS(=O)(=O)N(CCc1ccccc1)CC(=O)N1CCN(c2ccc(F)cc2)CC1 | -9%
Cc1ccccc1C(=O)NC(=S)Nc1sc2c(c1C#N)CCC(C)C2 (stereo not drawn) | -13%
CCn1c(=S)[nH]c2c(c1=O)C(C)(C)Cc1ccccc1-2 | 26% (active)
CCOC(=O)c1[nH]c(=O)[nH]c1COC(=O)c1cc2ccccc2o1 | -2%
Cc1ccc(C(=O)CC(=O)COc2ccc(Cl)cc2C)cc1 | 24% (active)
C=CCOc1ccccc1/C=c1\sc2nc(=O)c(C)nn2c1=O | -7%
COc1ccc(C(=O)CC(=O)C(=O)Nc2ccccc2OC)cc1 | 2% (active)
